eIF4E-4G inh: eIF4E–eIF4G protein interaction inhibitors, primary screen, biochemical, uHTS, TR-FRET, eIF4GI fragment | TR-FRET eIF4E-eIF4GI(517-606) binding, 2 h | 220,000 compounds, 0.37% hits | inhibition, % at 21.7 µM;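 active means inhibition above about 30%, limit read from the data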;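 further: 0% = full FRET control wells and 100% = background wells lacking eIF4GI fragment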
Mcl1-Bid inh: Mcl-1/Bid binding inhibitors, primary screen, biochemical, TR-FRET, 1536-well. TR-FRET Mcl-1/Bid-Dy647 peptide binding. 220,000 compounds, 0.97% hits. AID 1021, 2008. inhibition, % at 21.7 µM;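 active means compounds that cut the binding signal by more than half at the single screening dose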;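 further: His-tagged Mcl-1 with europium anti-His antibody binding Bid BH3 peptide; 0% = Mcl-1 plus peptide wells and 100% = peptide-only wells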
Target sequence (Q07820 whole entry, looked up): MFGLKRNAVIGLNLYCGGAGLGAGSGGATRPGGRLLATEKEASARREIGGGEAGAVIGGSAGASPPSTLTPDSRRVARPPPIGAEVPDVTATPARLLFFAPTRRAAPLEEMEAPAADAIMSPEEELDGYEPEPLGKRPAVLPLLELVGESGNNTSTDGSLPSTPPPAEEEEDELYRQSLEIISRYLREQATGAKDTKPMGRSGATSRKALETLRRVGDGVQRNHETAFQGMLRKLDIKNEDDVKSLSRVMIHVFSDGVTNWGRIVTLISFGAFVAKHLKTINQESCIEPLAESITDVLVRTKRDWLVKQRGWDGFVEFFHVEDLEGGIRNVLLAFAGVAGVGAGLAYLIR
MCL1-BIM inh: inhibitors of MCL1 binding to BIM-BH3, primary screen, biochemical, fluorescence polarization | GST-MCL1 / FITC-Bim-BH3 fluorescence polarization | inhibition, % at 10.9 µM | 320,000 compounds, 0.68% hits | AID 2057, 2009;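 active means inhibition above the mean inhibition of all tested compounds plus 3 SD, set per campaign, cut at about 40% in these data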;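 further: 0% = DMSO wells and 100% = unlabeled Bim-BH3 peptide control; higher means more loss of mP so more displacement of Bim peptide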
Mcl-1 Bim block: inhibitors of Bim peptide binding to Mcl-1, primary screen, biochemical, bead-based flow cytometry, multiplex. Induced myeloid leukemia cell differentiation protein Mcl-1 (Homo sapiens), Q07820. Bim peptide-Mcl-1 binding. inhibition, % at 10 µM. 190,000 compounds, 0.1% hits. AID 1009, 2008; in the data active means inhibition above about 40%;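 further: 0% = no compound tracer wells and 100% = peptide blocker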
14-3-3 Bad inh: inhibitors of 14-3-3 zeta/Bad binding, primary screen, biochemical, TR-FRET, bovine 14-3-3 zeta. 220,000 compounds, 0.71% hits. TR-FRET 14-3-3zeta/Dy647-pBad peptide displacement, 1 h. inhibition, % at 21.7 µM. AID 781, 2007. 14-3-3 protein zeta/delta (Bos taurus), P63103;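 active means inhibition above about 70%, limit read from the data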;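 further: 0% = full 14-3-3 plus peptide FRET controls and 100% = background without 14-3-3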
Target sequence (P63103 whole entry, looked up): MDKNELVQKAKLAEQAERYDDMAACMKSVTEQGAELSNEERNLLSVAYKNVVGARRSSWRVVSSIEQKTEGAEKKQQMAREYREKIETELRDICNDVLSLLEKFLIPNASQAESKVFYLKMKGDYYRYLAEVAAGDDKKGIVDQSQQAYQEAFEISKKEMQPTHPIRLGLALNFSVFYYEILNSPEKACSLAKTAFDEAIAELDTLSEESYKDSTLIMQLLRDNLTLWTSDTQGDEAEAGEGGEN
Mcl1 Noxa PPI: Mcl-1/Noxa binding inhibitors, primary screen, biochemical, TR-FRET, 1536-well; Induced myeloid leukemia cell differentiation protein Mcl-1 (Homo sapiens), Q07820; TR-FRET Mcl-1/Noxa peptide binding, 2 h; inhibition, % at 21.7 µM; 220,000 compounds, 1.5% hits; AID 1022, 2008;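 active means compounds that cut the protein-peptide binding signal by more than 50% relative to plate controls in a single-dose test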;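 further: His-tagged Mcl-1 with rhodamine Noxa BH3 peptide and terbium anti-His antibody; 0% = Mcl-1 plus Noxa peptide wells and 100% = peptide-only wells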
Active calls of the source: *; nt = no result shown; [ ] = remark or other dose. A selection: hits, their analogues and other compounds. The true share with any hit is near 2.6%.

SMILES	eIF4E-4G inh	Mcl1-Bid inh	MCL1-BIM inh	Mcl-1 Bim block	14-3-3 Bad inh	Mcl1 Noxa PPI
CC(=O)Nc1nc2n(n1)C(c1ccc(Cl)cc1)C=C(C)N2 (configuration not stated)	3	-27	7	-1	-14	4
Cc1cc(C)c(Nc2cc(S(=O)(=O)O)c(N)c3c2C(=O)c2ccccc2C3=O)c(C)c1	56*[fluorescence artefact?]	94*	52*	-2	73*[fluorescence artefact?]	107*
Cc1ccc(C(NC(=O)C(C)C)c2cc([N+](=O)[O-])c3cccnc3c2O)cc1 (configuration not stated)	-3	0	9	0	0	-25
O=C(CCl)Nc1nc(-c2ccco2)c(-c2ccco2)s1	0	-11	12	5	17	53*
CCc1c(C)nc2c(OC)cccc2c1SCCC(=O)O	3	-4	-2	-2	12	6
COc1cc(/C=N/Nc2nc3ccccc3[nH]2)cc(OC)c1O	5	-67	4	0	4	73*
COCC(=O)Nc1sc2c(c1C(=O)OC)CCCC2	-3	-3	12	-1	-15	9
S=c1[nH]nc(-c2ccncc2)n1/N=C/c1cn(-c2ccccc2)nc1-c1ccc(Cl)cc1	15	-59	-3	nt	28	62*
S=c1[nH]nc(NCCCN2CCOCC2)s1	42*	-41	-1	nt	0	-5
CCc1ccc(NC(=O)c2noc3c2CCC3)cc1	14	7	26	-1	-6	41
COC(=O)Sc1nnc(-c2ccc(Br)cc2)o1	70*	28	-29	0	67	49
Cc1ccc(S(=O)(=O)Oc2ccc(C3C4=C(CCCC4=O)N(CCC(=O)O)C4=C3C(=O)CCC4)cc2Cl)cc1	15	-14	8	-6	-9	0
Nc1ccc(-c2ccc(N)c([N+](=O)[O-])c2)cc1[N+](=O)[O-]	5	15	10	2	12	51*
O=C(COC(=O)COc1ccc(Cl)cc1)NC1CC1	nt	nt	-6	nt	nt	nt
COc1ccc(S(=O)(=O)NCC2CCCO2)cc1NC(=O)c1ccc(Cl)cc1 (configuration not stated)	nt	nt	1	nt	nt	nt
Cc1cc(/C=N/NC(=O)COc2cccc3cccnc23)c(C)n1-c1ccc(O)cc1	-4	-10	9	-1	-14	72*
CN1CCN(c2ccc(Cl)cc2NC(=O)c2ccc(S(=O)(=O)N(C)C)cc2)CC1	-1	8	0	0	-6	55*
CCOc1ccc(S(=O)(=O)NCCOC)cc1C	1	-19	0	-2	73*	2
Cc1cc(C)c(C)c(C(=O)CSc2nnc(-c3ccc4[nH]c(C)c(C)c4c3)o2)c1C	5	-3	-15	-3	73*	29
Cc1cc(Br)ccc1NCc1ccccn1	7	19	7	0	76*	19
Cc1ccc(/C=N/NC(=O)C[n+]2ccccc2)s1	1	-4	0	nt	-4	15
COC(=O)CCC(=O)OC1(C)C(=O)C=C2C=C(C3CC3)N(Cc3ccco3)C=C2C1=O (configuration not stated)	2	-97	42*	nt	-6	30
COc1ccc(C2C(C#N)=C(N)OC3=C2C(=O)CC(C)(C)C3)cc1OC (configuration not stated)	-3	-10	-3	-1	-4	12
Cc1ccc(S(=O)(=O)N2CCCCC2)cc1C(=O)NCc1ccccn1	nt	nt	3	nt	nt	nt
CCN(CC)CCCN1C=C2C(=O)C(C)(OC(=O)CCC(=O)OC)C(=O)C(Br)=C2C=C1c1ccc(OC)cc1 (configuration not stated)	nt	nt	30	nt	nt	nt
SMILES	eIF4E-4G inh	Mcl1-Bid inh	MCL1-BIM inh	Mcl-1 Bim block	14-3-3 Bad inh	Mcl1 Noxa PPI
CCNc1nc(NC(C)C)nc(Oc2ccc(OCCOc3ccccc3)nn2)n1	57*	-9	6	2	5	1
CN(C)c1ccc2nc3ccc(=[N+](C)C)cc-3sc2c1	-36	-111	18	5	-145	58*
CC1C(=O)N2CCCc3cc(S(=O)(=O)NCc4ccccc4Cl)cc1c32 (configuration not stated)	nt	nt	-6	nt	nt	nt
Cc1ccc(/C=C/C(=O)Nc2sc3c(c2C#N)CCCC3)o1	1	14	6	-4	4	51*
COc1ccc(C(=O)C2C(c3ccc(-c4ccccc4[N+](=O)[O-])o3)NC(=O)NC2(O)C(F)(F)F)cc1 (configuration not stated)	0	10	6	-4	4	57*
COc1cccc(C2=Nc3cccc4cccc(c34)N2)c1	9	10	19	-5	27	57*
CC(=O)N1CCN(c2nc3ccc([N+](=O)[O-])cc3s2)CC1	nt	nt	-2	nt	nt	nt
O=C(O)c1cc(-c2ccco2)nc2ccccc12	9	-33	46*	-3	12	36
CC(=O)c1ccc(S(=O)(=O)Nc2ccc(-c3cn4c(n3)SCC4)cc2)cc1	-5	-30	-9	2	-16	65*
COCCN1Cc2cccc(C(=O)Nc3ccc(S(=O)(=O)N4CCCCCC4)cc3)c2C1=O	1	-18	-4	nt	4	-24
O=C(Nc1cc(C(F)(F)F)ccc1-n1cncn1)c1ccc([N+](=O)[O-])o1	nt	nt	8	nt	nt	nt
Cc1nc(-c2cccs2)ccc1C(=O)O	-3	-17	9	5	-1	8
O=C1C=C(c2ccc(OC(F)(F)F)cc2)C[C@@H](c2ccc(Cl)cc2)C1	nt	nt	-3	nt	nt	nt
O=c1c(O)c(-c2cccs2)oc2ccc(Cl)cc12	4	-31	42*	6	6	-31
COc1ccc(CCNc2nc(-c3sc(C)nc3C)cs2)cc1OC	-7	73*	-5	0	64	60*
CCC(=O)NC1=C(NC(C)c2ccccc2)C(=O)c2ccccc2C1=O (configuration not stated)	1	5	-1	0	16	24

Screens (PubChem BioAssay)
